In PubChem BioAssay AID720513 (Broad Institute, 2013):
In all, about 2,100 compounds went through this assay and about 480 (23%) were called active. About 5% were inconclusive and are not listed.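 How the source made its calls: active means fitted curve reaches 40% activation at or below the top valid concentration, in every replicate test; inconclusive means replicate tests disagree on the call; inactive means the rest, including activity in the opposite direction.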 These entries were drawn from the full list. Measured potencies and affinities stand elsewhere.

experiment: PGC1a acetylation increase, cellular AlphaLISA – cell-based, cherry-picked samples, set 6, dose response (AID 720513); settings: U2OS PGC1a acetylation AlphaLISA, overnight, 0 = neutral, -100 = inhibitor control; series mostly up to 19.5 µM; activation (acetylation increase): at the top concentration;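 further: cells made to overexpress flag tagged PGC1a plus GCN5 acetyltransferase by viral infection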

Activation (acetylation increase), inactive:
Nc1nn(-c2ccccc2)nc1C(=O)OCc1ccccc1 -22.4%
N#Cc1c(-c2cccc(Br)c2)cc(-c2ccco2)[nH]c1=O 9.15%
COCc1ccc(CN2CCC(n3nccc3NC(=O)c3ccc4c(c3)OCO4)CC2)o1 -5.4%
CSCC(=O)N1CCCC(CO)(Cc2ccccc2C)C1 (centres undefined) 10.3%
CO[C@H]1CN(C)C(=O)c2cc(NS(C)(=O)=O)ccc2OC[C@H](C)N(C(=O)NC(C)C)C[C@@H]1C 2.58%
Cc1ccc(Nc2nc(C)cc(C)c2C(N)=O)c(C)c1 33.1%
O=c1[nH]nc(-c2ccc(NCCCO)c([N+](=O)[O-])c2)c2ccccc12 -24.9%
Cc1ccc(NC(=O)C2C(c3ccccc3)C2(Cl)Cl)c(C)c1 (centres undefined) 33.3%
O=C(/C=C/c1ccc(N2CCCCC2)c([N+](=O)[O-])c1)c1ccc(O)cc1 -41.9%
CCOc1ccc2nnc(-c3ccc(Br)cc3)n2n1 -12.6%
CS(=O)(=O)Nc1ccc2c(c1)[C@@H]1C[C@H](CC(=O)N3CCc4ccccc4C3)O[C@@H](CO)[C@@H]1O2 -3.22%
Nc1ncc([N+](=O)[O-])c(N2CCCCCC2)n1 30.6%
CCNC(=O)NC(=O)COc1ccccc1C#N -4.29%
O=C1c2ccccc2-[n+]2ccc3c([nH]c4ccccc43)c21 -95.9%
Cc1[nH]c(=O)[nH]c(=O)c1S(=O)(=O)Nc1ccc(F)c(Cl)c1 -9.01%
CCn1c(SCC(=O)Nc2ccc(OC)c(OC)c2)nnc1-c1cccs1 -4.29%
CCc1ccc(NC(=O)CSc2nnc(-c3cnccn3)n2Cc2ccco2)cc1 -3.13%
COCC(=O)OCC(=O)Nc1cc(C(C)(C)C)nn1-c1ccccc1 16.7%
CN1[C@@H]2CC(OC(=O)[C@H](CO)c3ccccc3)C[C@H]1[C@@H]1O[C@@H]12 (some centres undefined) -9.22%
CCOC(=O)C1CN(S(=O)(=O)c2ccccc2)c2cc(S(=O)(=O)CC)ccc2O1 (centres undefined) 11.5%
CCOC(=O)C1CN(S(=O)(=O)c2ccc(C)cc2)c2cc(S(=O)(=O)CC)ccc2O1 (centres undefined) 50.5%
Cc1cc2nc(/C=C/c3cccnc3)[nH]c2cc1C -9.66%
COc1ccc(C2c3[nH]c4ccccc4c3C[C@H]3C(=O)N(c4ccccc4C(=O)N4CCC[C@@H]4C(=O)O)C(=O)N23)cc1 (some centres undefined) 13.7%
O=C(CCC1CCN(Cc2ccccc2Cl)CC1)NC1CC1 4.09%
CC(=O)NC1CCN(CC(=O)Nc2nccs2)CC1 14.7%
Cc1ccccc1Oc1cc(-n2ncc(Cl)c(Cl)c2=O)ncn1 -121%
CC(C)(C)NC(=O)Cn1nnc(-c2ccccc2NC(=O)c2ccco2)n1 34.3%
O=C(Cc1ccccc1)Nc1ccc(Cl)cn1 -6.87%
Cc1noc(C)c1NC(=O)Nc1ccc2c(c1)C(=O)N([C@@H](C)CO)C[C@@H](C)[C@@H](CN(C)CC1CCCCC1)OCCCC[C@H](C)O2 12.9%
COc1cc(CN2CCN(Cc3ccccc3C(F)(F)F)CC2)cc(OC)c1OC 25.1%
COc1ccccc1CN1C[C@@H]2C[C@@H](c3cccc(C)n3)N3CCC[C@@]23C1=O -3.7%
Cc1nc(C(C)N(C)Cc2nc(-c3ccc4c(c3)OCO4)no2)c(C)s1 (centres undefined) -3.64%
CC(NC(=O)Nc1cccnc1)(C(F)(F)F)C(F)(F)F 10.9%
C#CC(CC)(CC)NC(=O)c1ccc(Br)s1 14.2%
CC(=O)c1cccc(NC(=O)Nc2cccnc2)c1 24.1%
COc1ccccc1C#Cc1ccc2c(c1)O[C@@H](CN(C)Cc1cccnc1)[C@H](C)CN([C@H](C)CO)S2(=O)=O -88.9%
OC(c1cc(C(F)(F)F)nc2c(C(F)(F)F)cccc12)C1CCCCN1 (centres undefined) -96.5%
Cc1ccc(-c2cnc3c(c2)C(=O)N([C@H](C)CO)C[C@H](C)[C@@H](CN(C)C)O3)cc1 -14.1%
C[C@@H](C(=O)Nc1cc(C(F)(F)F)ccc1N1CCOCC1)N1C(=O)C2CC=CCC2C1=O (some centres undefined) 18.7%
C[C@@H]1CCCCO[C@H](CN(C)Cc2ccc(Cl)c(Cl)c2)[C@H](C)CN([C@@H](C)CO)C(=O)c2cc(NC(=O)Nc3ccc(F)cc3)ccc2O1 -62.8%
CCCCn1c(SCC(=O)NCc2ccc3c(c2)OCO3)nnc1C(CC)N(C)C (centres undefined) 11.7%
COc1cc2cc(C)c3nnc(SCC(=O)Nc4cc(C)on4)n3c2cc1OC 19.4%
Cc1nc2ccccn2c1C(=O)/C=C/c1ccc(F)cc1 -48.2%
CN(C)C(=O)c1ccc(-c2ccc([C@H]3[C@H]4CN(C(=O)CC5CC5)CC(=O)N4[C@H]3CO)cc2)cc1 5.63%
O=C(O)c1ccc2c(c1)OCCCO2 0.978%
O=C(CCN1CCc2ccccc2C(c2ccccc2)C1)c1ccc2c(c1)OCCO2 (centres undefined) 8.71%
CCC(C)NC(=O)c1ccc2c(SCC(=O)O)c3c(nc2c1)CCCC3 (centres undefined) 32.4% [at 10 µM]
COc1cccc(C(=O)CSc2nnc(CNS(=O)(=O)c3ccc(C)cc3)n2C)c1 -16.2%
C[C@@H]1CN([C@@H](C)CO)C(=O)c2cc(NC(=O)CCCN(C)C)ccc2O[C@@H](C)CCCCO[C@@H]1CN(C)Cc1ccc(C(F)(F)F)cc1 -9.75%
Cn1c(=O)cc(OCCCC(=O)NC2CCCC2)c2ccccc21 29.7%
CC1=CC=CC2=NC(=O)CC(C)(C(=O)N(CC(=O)NC3CCCC3)c3ccccc3C)N12 (centres undefined) -0.23%
c1nc(NC2CCCCCC2)c2[nH]cnc2n1 -25.2%
CCOc1cc(C)c(S(=O)(=O)N2CCCC2)cc1C -5.67%
O=C(Nc1cccc(F)c1)C1CCN(S(=O)(=O)c2cccc3nonc23)CC1 4.9%
CCOc1ccc(S(N)(=O)=O)cc1-c1nc2c(C(C)(C)C)nn(C)c2c(=O)[nH]1 19%
O=C(CC1CC1)N[C@@H]1CC[C@@H](CCNS(=O)(=O)c2ccc(Cl)cc2)O[C@@H]1CO 11.2%
O=C(NCc1ccco1)c1ccc(Cn2c(=O)c3ccccc3n(Cc3ccc(Cl)cc3)c2=O)cc1 -3.9%
Cc1cccn2c(=O)c3cc(C(=O)NCc4ccco4)c(=N)n(CCc4ccccc4)c3nc12 -4.71%
Cc1ccc(S(=O)(=O)N2CCCC(C(=O)NCCC3=CCCCC3)C2)cc1 (centres undefined) 14.2%
COc1cccc(C(=O)NCCS(=O)(=O)N2CCN(C(=O)c3ccco3)CC2)c1 3.59%
COc1ccc(S(=O)(=O)NCCC(=O)NCc2ccc(F)cc2)cc1 -14.2%
COc1ccc(CCNC(=O)c2ccc(Cl)cc2)cc1 16.4%
COc1ccc(CCNc2ccc(C(CC(N)=O)NC(=O)c3cc(C)cc(C)c3)cc2[N+](=O)[O-])cc1 (centres undefined) 7.93%
CN(C[C@H]1N[C@@H](CO)[C@@H]1c1ccc(C2=CCCC2)cc1)C(=O)c1cccc(F)c1 -91.5%
Cc1ccsc1C(=O)Nc1cc(Cl)ccc1-n1cncn1 28.1%
S=c1nc[nH]c2c1cnn2Cc1ccccc1 -63.3%
CCCC[C@@]1(C2CCCC2)Cc2cc(OCC(=O)O)c(Cl)c(Cl)c2C1=O -24%
COC(=O)c1nn(-c2ccccc2)ccc1=O -18.9%
CC(=O)N1/C(=C/c2ccc(N(C)C)cc2)C(=O)c2ccccc21 4.01% [at 10 µM]
CC1CCCCC1NC(=O)C1CCN(C(=O)NC2CCCCC2)CC1 (centres undefined) 27.7%
O=C1Nc2ccccc2N=C(c2ccccc2)C1N(Cc1ccc(F)cc1)C(=O)c1cccnc1 (centres undefined) -30.1%
O=C(NCc1ccc2c(c1)OCO2)c1nc(S(=O)(=O)Cc2ccccc2)ncc1Cl -27.9%
COc1ccc(NC(=O)/C(Cl)=C(/Cl)S(=O)(=O)Cc2ccccc2)cn1 -135%
N#CCSc1nnc(COc2ccc3ccccc3c2)o1 -9.11%
O=S(=O)(Nc1cccc(CCc2ccccn2)c1)c1ccc2ccccc2c1 5.91%
C=C[C@H]1CN2CCC1C[C@H]2[C@H](O)c1ccnc2ccc(OC)cc12 (some centres undefined) -22.3%
CN1/C(=C\C(=O)c2oc3ccccc3c2N)C(C)(C)c2ccccc21 18.8%
COC(C[C@H]1O[C@@H]1[C@H](O)[C@H](C)OCc1ccccc1)OC -0.97%
Cc1nc(Nc2ccc(S(N)(=O)=O)cc2)sc1C(=O)Nc1ccccc1 -27.8%
COc1ccc2[nH]c(C(=O)O)c(NC(=O)c3ccccc3[N+](=O)[O-])c2c1 18.8% [at 10 µM]
C[C@@H]1CN([C@H](C)CO)C(=O)CCCn2cc(nn2)CO[C@@H]1CN(C)C(=O)NC1CCCC1 18.2%
CC(=O)Nc1nc(C)c(Oc2ccc(Cl)cc2)c(=O)[nH]1 19.3%
CSc1nc2nccc(/C=C\c3ccccc3)n2n1 12.5%
COC(=O)C(=Cc1ccc(OCc2ccc([N+](=O)[O-])cc2)c(OC)c1)C(=O)OC -2.54%
COc1ccc(C(=O)OCC(=O)NCc2ccc3c(c2)OCO3)cc1[N+](=O)[O-] 15.8%
CCCn1c(SC(C)C(=O)NCC2CCCO2)nc2cc(Cl)ccc2c1=O (centres undefined) 34.2%
O=C(CSc1nc(O)cc(=O)n1-c1ccccc1)N1CCCCC1 8.21%
C[C@@H]1CN([C@H](C)CO)S(=O)(=O)c2ccc(C3=CCCCC3)cc2O[C@H]1CN(C)Cc1ccccc1 -76.1% [at 21 µM]
Oc1ccc(C2CNCCc3c2cc(O)c(O)c3Cl)cc1 (centres undefined) 2.77%
COC(=O)C1CCN(Cc2nnc(-c3ccccc3)o2)CC1 -1.11%
Cc1nc2ccccc2c(=O)n1NC(=O)c1ccc(Cl)c([N+](=O)[O-])c1 -65%
Cc1ccc2nc(SCC(=O)Nc3ccc(F)cc3)nc(=O)n2c1 -4.69%
CC(C(=O)OCn1nnc2ccccc2c1=O)N1C(=O)c2ccccc2C1=O (centres undefined) 34.9%
O=C1C=CC2(C=C1)O[C@H](Cc1ccccc1)[C@@H](Cc1ccccc1)O2 -115%
CCOC(=O)C(CC)(CC)C(=O)/C=C/c1ccc(Br)cc1 -49%
CCOc1ccccc1CNC(=O)c1cc2oc3ccccc3c2n1C 37.7%
CSCCC(NC(=O)c1ccc(Cl)cc1)C(=O)OCC(=O)Nc1cc(Cl)ccc1C (centres undefined) -30.2%
Cc1cccc(NC(=O)CNC(=O)Cn2ncc(Cl)c(Cl)c2=O)c1C -103%
CCOC(=O)c1cn(-c2ccccc2)nc1-c1cccnc1 15.8%
